High-throughput results (PubChem BioAssay)
TbPYK inhibitor = inhibitors of Trypanosoma brucei pyruvate kinase | AID 624173 | Q57TT1 | actives 0.12% (n = 410,000) | Potency, µM (doses to about 76.8 µM), for the others: at the top dose activity, negative = inhibition, usual class: inhibitors | TbPYK enzyme, Kinase-Glo Plus ATP luminescence, 45 min; note: potency is the fitted concentration of half-maximal effect; nearly all actives have a fitted effect of over 50% in size
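Luminescent Kinase-Glo Plus end-point after 45 min room-temperature reaction of T. brucei pyruvate kinase started with 130 uM ADP (final). Buffer TEA 50 mM pH 7.2 with KCl, MgCl2, BSA, Tween-20; titration-based qHTS with fitted concentration-effect curves.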
VACV mCherry inh = vaccinia inhibition (mCherry reporter). Potency, µM (series often up to 36.5 µM), for the others: at the highest dose activity change, negative = inhibition, usual class: inhibitors. actives 0.63% (n = 310,000). Vaccinia virus mCherry reporter infection, fluorescence. AID 720579; calls by dose curve; tested in A549 cells; note: potency is the fitted concentration of half-maximal effect; nearly all actives have a fitted effect of over 35% in size
HCMV inh = blocks human cytomegalovirus replication. HFF cells, HCMV-luciferase reporter, 72 h; active compounds read low. activity change, negative = inhibition, % at 57.5 µM. actives 4.5% (n = 410,000); in the data active = activity change below about -60%; inconclusive = no clear call, values can overlap the other calls; inactive = above about -39%
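Two compound doses tested in HFFs infected with HCMV-luciferase, MOI 1 PFU/cell, 72 h at 37C. Lysate luminescence read with OneGlo; data normalized against buffer-only and 10uM Salinomycin inhibitor controls.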
Vaccinia Venus = vaccinia inhibition (Venus reporter); AID 720580; actives 0.46% (n = 330,000); Potency, µM (highest dose often 36.5 µM), inactives show at the top dose activity change, negative = inhibition, hits mostly inhibitors; Vaccinia virus Venus reporter expression, fluorescence; calls by dose curve; tested in A549 cells; note: potency is the fitted concentration of half-maximal effect; nearly all actives have a fitted effect of over 30% in size
LmPK inhibitor = inhibitors of Leishmania mexicana pyruvate kinase; actives 0.37% (n = 290,000); Potency, µM (highest dose often 57.5 µM), for the others: top-dose activity change, negative = inhibition, hits mostly inhibitors; Q27686; AID 1721; purified LmPK, Kinase-Glo ATP luminescence, 1 h; note: potency is the fitted concentration of half-maximal effect
Target sequence (Q27686 whole entry, looked up): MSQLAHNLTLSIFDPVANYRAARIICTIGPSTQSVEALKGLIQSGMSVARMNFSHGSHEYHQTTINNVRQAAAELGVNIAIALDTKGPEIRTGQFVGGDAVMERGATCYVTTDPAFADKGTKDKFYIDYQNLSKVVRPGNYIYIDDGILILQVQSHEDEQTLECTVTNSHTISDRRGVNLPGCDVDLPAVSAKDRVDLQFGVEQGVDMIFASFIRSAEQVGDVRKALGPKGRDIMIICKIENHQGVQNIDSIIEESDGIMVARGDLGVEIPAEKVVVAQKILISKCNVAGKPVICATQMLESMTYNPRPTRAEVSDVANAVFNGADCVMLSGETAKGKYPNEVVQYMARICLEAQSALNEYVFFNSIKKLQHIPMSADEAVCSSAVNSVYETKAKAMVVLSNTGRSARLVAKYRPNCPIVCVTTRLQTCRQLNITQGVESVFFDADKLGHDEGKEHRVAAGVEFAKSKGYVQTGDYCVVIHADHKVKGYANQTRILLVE
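Purified LmPK (0.1 nM) converted ADP (0.1 mM) to ATP with PEP (0.5 mM) in imidazole buffer pH 7.2 with KCl and MgCl2, 1 h at room temperature. ATP was read by Kinase-Glo luminescence; data normalized to uninhibited and no-enzyme controls.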
An asterisk follows results filed as active; i = inactive; ? = inconclusive; nt = not tested or not shown; ! = a repeat was not active; [ ] = dose if it differs, or a comment. Compounds with a hit are over-represented: about 5% of the library has one in this group of screens. Unless noted, calls come from the whole dose curve; as a rule, active = well fitted curve in the direction sought with a large enough effect; inconclusive = small, poorly fitted or top-dose-only effect, or another doubt; inactive = no such curve, though single readings can be large; an effect the other way counts as inactive or inconclusive. % is set by controls: 0 for no effect and ±100 for the full control effect.

SMILES	TbPYK inhibitor	VACV mCherry inh	HCMV inh	Vaccinia Venus	LmPK inhibitor
COc1ccc(-c2c(C(=O)c3ccccc3)[nH]c(N)c2C(=O)c2ccccc2)cc1OC	4%	?	-70*	-27%	nt
O=C(C[C@@H]1C/C=C/CC[C@H](Cc2ccc(F)cc2)C(=O)OC[C@@H](Cc2ccccc2)NC1=O)N[C@H](CO)Cc1ccccc1	-2%	10µM*	-99*	14µM*	nt
Nc1ccc(-c2nc3ccc(C(=O)O)cc3s2)cc1	?	-13%	-85*	2%	?
COc1ccc(C2N=C(c3ccccc3)C(C)(C)N2O)cc1 (stereo not given)	1%	-19%	?	-5%	2%
CCCC(=O)C1=C(c2ccc(C)cc2)N(C(=O)CCC)n2cnnc2S1	2%	?	-95*	?	nt
CSCCC(NC(=O)C1CCCCC1)c1nc2ccccc2[nH]1 (stereo not given)	0%	i	55	5%	-1%
O=C(CN1CCCC1)Nc1ccccc1C(=O)c1ccccc1	0%	nt	-34	nt	5%
CCc1cccc(CC)c1NC(=O)/C(C#N)=C/c1ccccc1C(F)(F)F	-10%	-18%	-103*	?	0%
CC(C)CCCC(C)C1CCC2C3CC(O)[C@@]4(O)CC(O)CC[C@@]4(C)C3CC[C@@]12C (stereo not given in full)	nt	-23%	nt	-27%	nt
O=C(O)c1ccc(NC2=C/C(=N/S(=O)(=O)c3ccccc3)c3ccccc3C2=O)cc1	-29%	?	-101*	?	-15%
CCc1ccc(-c2cc3c(=O)n(CC(=O)NCCCN4CCN(CC)CC4)nc(C)n3n2)cc1	-7%	nt	22	nt	0%
CN1C(=O)C(CCC(N)=O)NC1=S (stereo not given)	-1%	i	-30	-1%	7%
CCOc1ccc(C(=O)C[n+]2cccc3cc(C)ccc32)cc1	1%	i	-81*	4%	0%
CCS(=O)(=O)c1ncc(Cl)c(C(=O)Nc2ccc(S(=O)(=O)N3CCC(C)CC3)cc2)n1	-9%	?	-100*	18µM*	3%
COc1ccc(S(=O)(=O)NC(=O)C2(C)CCN2C(=O)Cc2ccc(-c3ccccc3)cc2)cc1 (stereo not given)	1%	-8%	?	-9%	nt
CCCN(CCC)C(=O)CSc1nc2ccccc2c(=O)n1Cc1ccco1	-9%	-16%	-21	-10%	nt
CC#CCN1c2ccccc2[C@]23C[C@@H](C(=O)OC)N(C(=O)c4cccs4)C2=NC(C(=O)OC)=C(C(=O)OC)[C@H]13	nt	nt	nt	nt	4%[11.5 µM]
Cc1csc(NC(=O)c2ccc(S(=O)(=O)N3CCCC3)cc2)n1	9%	nt	-1	nt	1%
CCN(CC)CCCNC(=O)CSc1c2c(nc3cc(Cl)ccc13)CCCC2	-2%	-13%	-107*!	?	-4%[11.5 µM]
O=C(CN1C(=O)CCC1=O)Nc1ccc2c3c(cccc13)CC2	-8%	nt	66	1%	-2%
CCOC(=O)c1c(NC(=O)CS(=O)(=O)c2cn(CC)c3ccccc23)sc2c1CCCC2	-6%	-15%	21	-25%	0%
Nc1ccc2nc(-c3ccc(O)cc3)sc2c1	-21%	22%	62	11%	nt
CCOC(=O)c1oc2ccc(S(=O)(=O)n3nc(-c4ccc(OC)cc4)cc3N)cc2c1C	6%	?	-67*	?	6%
O=C(Nc1nc(NC(=O)c2ccco2)n(-c2ccccc2)n1)c1ccccc1	5%	?	-100*	?	-2%
O=C(NCCCN1CCN(c2ccc(F)cc2)CC1)NC12CC3CC(CC(C3)C1)C2	3%	?	-79*	-13%	-1%
COc1ccc(C2c3ccsc3CCN2C(=O)C(C)(C)C)cc1 (stereo not given)	-2%	nt	-31	nt	4%
CC(=NCC1CCNCC1)C1=C(O)CC(C)(C)CC1=O	-7%	nt	-21	-10%	-2%
CC1CCCCC1NC(=O)CN(C)S(=O)(=O)c1ccc2c(c1)c(=O)n(C)c(=O)n2C (stereo not given)	3%	nt	0	nt	-5%
Cc1oc2ccc(O)c(CN3CCOCC3)c2c1C(=O)Nc1cccc(C(F)(F)F)c1	0%	-13%	7	-7%	nt
O=C(Nc1nc2c(F)cc(F)cc2s1)c1ccc([N+](=O)[O-])o1	-1%	13µM*	9	10µM*	-4%
